Source: PubChem BioAssay
A selection: hits, their analogues and other compounds. The true share with any hit is near 3.2%.
BRCA1 expr up = qHTS Assay to Identify Small Molecule Activators of BRCA1 Expression; MCF7-BRCA1-FFLuc reporter, luminescence, 48 h; response scale: scaled: vehicle 0%, 10 µM genistein 100%; Potency, µM (titrated, usually from 46.1 µM), inactives show at the highest dose activation, hits mostly activators; hit rate 1.1% among 380,000; AID 624202, 2012; also: potency is read from the fitted curve at half-maximal effect; nearly all actives have a fitted effect of over 80% in size
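First, MCF7-BRCA1-FFLuc cells (2000/well) attach for 2 h; next, compounds are pin-added and incubated 48 h at 37 °C; finally, luciferase reagent is added and luminescence read after 15 min.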
Nrf2 ARE act = qHTS of Nrf2 Activators; hit rate 0.31% among 410,000; Potency, µM (top dose mostly 46.1 µM), without a hit: at the top dose activation, hits mostly activators; AREc32 ARE-luciferase reporter (MCF7-derived line), luminescence, 24 h; AID 624171, 2012; also: potency is read from the fitted curve at half-maximal effect; % of control where 0% means no effect; nearly all actives have a fitted effect of over 65% in size
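AREc32_Fluc, 1000 cells/well, OPTI-MEM + 5% FBS, o/n 37 deg C 5% CO2; 23 nL cpd by pin tool, 24 hr; Steady-Glo 30 min RT, luminescence.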
p53 reactivator = qHTS assay for re-activators of p53 using a Luc reporter | H1299 p53-A138V BP100-luciferase reporter, luminescence, 24 h | Potency, µM (titrated, usually from 92.2 µM), without a hit: at the top dose activity change, positive = activation, actives largely listed as activators | hit rate 0.063% among 320,000 | AID 504706, 2011; also: potency is read from the fitted curve at half-maximal effect; % of control where 0% means no effect; nearly all actives have a fitted effect of over 45% in size
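p53-null H1299 cells stably carrying temperature-sensitive p53-A138V and a BP100-luciferase reporter were pinned with compounds (4-point, 1:5 series) and held 24 hrs at 37 deg C. Luminescence was read 10 min after detection reagent.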
A549 tox-1 = Nrf2 qHTS screen for inhibitors: counterscreen for cytotoxicity | A549 ARE-Fluc cells, CellTiter-Fluor viability, 18-24 h | Potency, µM (top dose mostly 46 µM), without a hit: top-dose activity change, negative = cytotoxicity, actives largely listed as inhibitors | hit rate 0.16% among 390,000 | AID 504648, 2011; also: potency is read from the fitted curve at half-maximal effect; % is scaled to controls: 0 for no effect and ±100 for the full control effect
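Cytotoxicity counterscreen: CellTiter-Fluor fluorescence was measured in A549 ARE_Fluc cells after 18-24 h of compound exposure in a concentration series. The subsequent BugLite luminescent read reports ARE-luciferase activity.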
Nrf2 block = Nrf2 qHTS screen for inhibitors | A549 ARE-Fluc reporter, luciferase luminescence, 18-24 h | Potency, µM (titrated, usually from 46 µM), inactives show at the top dose activity change, negative = inhibition, most hits filed as inhibitors | hit rate 2.1% among 360,000; also: potency is read from the fitted curve at half-maximal effect; % is scaled to controls: 0 for no effect and ±100 for the full control effect; nearly all actives have a fitted effect of over 60% in size
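A549 ARE_Fluc cells, 5000/well, 5% FBS OPTI-MEM; compounds in dose-response, 18-24 h at 37 °C/5% CO2; CellTiter-Fluor viability read (Ex 405/Em 525), then BugLite luciferase luminescence = Nrf2 activity.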
IL2 activator = qHTS of IL-2 Activators; IL-2 activation reporter assay, cell-based qHTS; stimulated with anti-CD3/CD4/CD28 beads; in transgenic mouse T cells; activation, % (series mostly up to about 46 µM); hit rate 0.065% among 360,000; AID 652025, 2013; in the data active = activation above about 50%; inconclusive = mostly about 30% to 49%; also: 0% is about no effect
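Quantitative HTS in unstimulated transgenic mouse T cells, with memory T cells as non-tolerant control and PMA/ionomycin as tolerance-bypass control. Compound pretreatment lasted 60 minutes before 18 h bead stimulation; EGFP/DsRed fluorescence read.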
FLuc enzyme inh = Nrf2 qHTS screen for inhibitors: Purified Fluc Biochemical Counterscreen for Hit Validation. shares compounds with Nrf2 block. purified firefly luciferase, luminescence inhibition. Potency, µM (series often up to 57.5 µM), for inactives: at the top dose activity change, negative = inhibition, usual class: inhibitors. hit rate 4% among 1,400. AID 720522, 2013; also: potency is read from the fitted curve at half-maximal effect; % is scaled to controls: 0 for no effect and ±100 for the full control effect; nearly all actives have a fitted effect of over 65% in size
Target sequence (P08659 whole entry, looked up): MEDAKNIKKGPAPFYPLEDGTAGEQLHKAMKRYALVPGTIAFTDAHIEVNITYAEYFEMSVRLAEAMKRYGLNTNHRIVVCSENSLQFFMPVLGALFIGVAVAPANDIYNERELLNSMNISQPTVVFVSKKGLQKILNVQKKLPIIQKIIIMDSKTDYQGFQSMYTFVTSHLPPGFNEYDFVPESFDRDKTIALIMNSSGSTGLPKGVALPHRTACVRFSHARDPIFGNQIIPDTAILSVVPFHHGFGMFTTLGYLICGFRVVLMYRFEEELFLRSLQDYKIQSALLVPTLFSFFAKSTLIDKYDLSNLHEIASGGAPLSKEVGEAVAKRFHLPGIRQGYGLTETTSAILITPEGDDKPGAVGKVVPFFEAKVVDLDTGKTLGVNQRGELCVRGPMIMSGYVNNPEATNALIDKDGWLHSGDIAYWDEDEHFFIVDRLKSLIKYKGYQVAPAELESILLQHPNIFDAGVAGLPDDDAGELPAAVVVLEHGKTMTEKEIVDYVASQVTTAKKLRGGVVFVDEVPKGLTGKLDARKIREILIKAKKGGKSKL
A549 tox-2 = Nrf2 qHTS screen for inhibitors: A549 ARE-Fluc Cytotoxicity Counterscreen for Hit Validation. shares compounds with Nrf2 block. A549 ARE-Fluc cells, cytotoxicity counterscreen. Potency, µM (series often up to 46.1 µM), without a hit: at the top dose activity change, negative = cytotoxicity, actives largely listed as inhibitors. hit rate 2% among 1,400. AID 720523, 2013;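 also: potency is read from the fitted curve at half-maximal effect; cells exposed to compounds for 18 to 24 hours; % is scaled to controls: 0 for no effect and ±100 for the full control effect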
ARE-Fluc inh = Nrf2 qHTS screen for inhibitors: Nrf2 A549 ARE-Fluc Confirmation Assay for Hit Validation. shares compounds with Nrf2 block. A549 ARE-firefly luciferase reporter, luminescence. Potency, µM (highest dose often 46.1 µM), for the others: at the highest dose activity change, negative = inhibition, most hits filed as inhibitors. hit rate 74% among 1,400. AID 720524, 2013; also: potency is read from the fitted curve at half-maximal effect; % is scaled to controls: 0 for no effect and ±100 for the full control effect; nearly all actives have a fitted effect of over 65% in size
* hit, by the source's call; ? = inconclusive; / = not tested or not shown; [ ] = dose if it differs, or a comment. Unless noted, calls follow the shape of the dose curve; as a rule, active = well fitted curve in the direction sought with a large enough effect; inconclusive = small, poorly fitted or top-dose-only effect, or another doubt; inactive = no such curve, though single readings can be large; an effect the other way counts as inactive or inconclusive.

SMILES	BRCA1 expr up	Nrf2 ARE act	p53 reactivator	A549 tox-1	Nrf2 block	IL2 activator	FLuc enzyme inh	A549 tox-2	ARE-Fluc inh
CN(Cc1ccc(OC(F)F)cc1)C(=O)c1cccc(S(=O)(=O)N2CCN(c3ccccc3)CC2)c1	-32%	0%	/	-17%	4.6µM*	2	-2%	2%	/
C[n+]1ccc(/C=C/c2ccccc2O)c2ccccc21	-27%	3%	-4%	-17%	-27%	0	/	/	/
CCOC(=O)c1c(Nc2ccc(Cl)cc2)sc(/C=C2\C=Nc3ccccc32)c1O	-54%	0%	-2%	-7%[1.84 µM]	1.5µM*	30	-27%	?	4.1µM*
CC(=NNc1nc2ccccc2o1)c1ncccn1	?	?	/	-20%	3.3µM*	0	19µM*	?	/
C1=Cc2ccccc2/C1=C\c1ccc(/C=C2\C=Cc3ccccc32)cc1	1%	/	/	/	/	/	/	/	/
O=C(Nc1ccccc1F)Nc1ccccc1N1CCCCC1	-35%	5%	7%	?	5.8µM*	-1	-13%	-2%	?
CN(C(=O)c1cccc(NC(=O)Cc2ccccc2)c1)c1ccccc1	0%	1%	2%	1%	-9%	0	/	/	/
Cc1ccc(C)c(Nc2nnc(-n3nc(C)cc3C)c3ccccc23)c1	/	0%	/	10%	-8%	/	/	/	/
CCc1ccc(NC(=O)c2ccc(Cn3nc(N4CCN(c5ccccc5)CC4)ccc3=O)o2)cc1	/	-1%	/	?	5.2µM*	/	?	-14%	6.5µM*
CCN(c1ccccc1)S(=O)(=O)c1cc(C(=O)Nc2ccccc2Cl)ccc1F	-43%	0%	1%	9%	?	0	/	/	/
COc1ccc(-c2nnc3n2N=C(c2ccc(OC)c(OC)c2)CS3)cc1	/	/	/	-11%	?	/	/	/	/
Cc1ccnc2ccc3ccccc3c12	/	/	/	/	/	/	-1%	-23%	6.5µM*
COc1ccc(CNc2nc3c(c(=O)n(Cc4ccc(Cl)cc4)c(=O)n3C)n2C)cc1	-73%	0%	1%	?	9.2µM*	-1	0%	-19%	13µM*
COc1cc(OC)cc(-c2cc3nc(C)c(CCC(=O)Nc4ccc(F)c(Cl)c4)c(C)n3n2)c1	/	-5%	/	-1%	2.1µM*	/	?	-5%	5.8µM*
O=C(CCCN1C(=O)/C(=C/c2cccs2)SC1=S)NNC(=O)c1ccncc1	-7%	5%	0%	?	?	-3	/	/	/
Cc1c(C(=O)NCc2ccc(F)cc2)oc2ccc(S(=O)(=O)N3CCOCC3)cc12	-19%	0%	-3%	1%	?	-1	/	/	/
Cc1nc2oc3ccc(F)cc3c(=O)c2cc1C(=O)O	29%	1%	18%	11%	?	0	/	/	/
CC1(C(=O)Nc2ccc3c(c2)OCCO3)CSCC(=O)N1CCc1ccccc1F (centres undefined)	/	/	/	/	/	0	/	/	/
CN(C)c1ccc(/C=C/c2cc(/C=C/c3ccc(N(C)C)cc3)c3ccccc3n2)cc1	-4%	/	/	/	/	/	0.17µM*	-12%	0.58µM*
Fc1ccc(-c2noc3ncnc(NCCCN4CCN(c5ccccc5)CC4)c23)cc1	/	6%	/	-13%	0%	/	/	/	/
Cc1cc(C)c(C#N)c(SCC(=O)c2cccs2)n1	11%	?	1%	6%	13%	-2	/	/	/
